The list is not random: actives were taken first. Their share in the collection is about 1.3%.
NR5A2 inv ag = suppresses constitutive activity of human LRH-1; HEK293T StAR-luciferase reporter, LRH-1 transfected, 24 h; AID 602396; O00482; hit rate 0.13% among 360,000; inhibition, % at 3.6 µM;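 active means inhibition above the mean inhibition of all tested compounds plus 3 SD, cut at about 73% in these data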;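 further: 0% = DMSO wells and 100% = reporter-only cells lacking LRH-1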
Target sequence (O00482 whole entry, looked up): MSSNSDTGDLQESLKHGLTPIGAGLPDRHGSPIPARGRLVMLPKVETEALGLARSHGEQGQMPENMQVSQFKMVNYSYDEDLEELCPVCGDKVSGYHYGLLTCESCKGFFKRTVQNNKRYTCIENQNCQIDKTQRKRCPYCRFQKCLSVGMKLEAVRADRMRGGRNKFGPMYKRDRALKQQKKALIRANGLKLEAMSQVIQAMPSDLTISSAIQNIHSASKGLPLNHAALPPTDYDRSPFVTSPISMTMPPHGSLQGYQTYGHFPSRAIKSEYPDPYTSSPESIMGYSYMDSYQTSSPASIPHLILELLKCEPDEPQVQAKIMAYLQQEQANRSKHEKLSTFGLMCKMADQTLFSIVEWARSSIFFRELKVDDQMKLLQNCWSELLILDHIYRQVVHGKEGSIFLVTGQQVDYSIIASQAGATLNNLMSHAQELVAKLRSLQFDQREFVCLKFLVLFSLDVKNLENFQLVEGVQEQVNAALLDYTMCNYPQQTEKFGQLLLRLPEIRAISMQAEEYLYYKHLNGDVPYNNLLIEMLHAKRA
NCOA1 inh = inhibitors of human steroid receptor coactivator 1 (SRC1); Q15788; HEK293 GAL4-SRC1 luciferase reporter, luminescence; inhibition, % at 3.6 µM; hit rate 0.12% among 360,000;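 active means inhibition above the campaign mean plus 3 SD, with each screening campaign given its own cutoff, cut at about 60% in these data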;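 further: 0% = DMSO treated cells and 100% = gossypol at 36 µM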
SRC3 inh = inhibitors of human steroid receptor coactivator 3 (SRC3); AID 588352; HEK293 GAL4-SRC3 luciferase reporter, luminescence; hit rate 0.17% among 360,000; inhibition, % at 3.6 µM;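 active means inhibition above a per-campaign cutoff, the mean of all compounds plus 3 SD, cut at about 60% in these data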;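 further: 0% = DMSO-treated cells and 100% = gossypol-treated cells at 36 µM; higher means less SRC3-driven luciferase light from the GAL4 reporter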
COUP-TFII inh = NR2F2 (human) inhibition, primary screen. HEK293T NGFI-A luciferase reporter, luminescence. hit rate 0.7% among 370,000. P24468. inhibition, % at 8.6 µM;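 active means inhibition above a per-plate cutoff, mean inhibition of test wells between control levels plus 3 SD, cut at about 38% in these data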;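 further: cells cotransfected with COUP-TFII expression vector driving the NGFI-A reporter; 0% = median of COUP-TF2 test wells and 100% = reporter-only cells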
Gli-Sufu antag = antagonists of Gli-Sufu signaling; Sufu-KO-LIGHT fibroblasts, Gli luciferase reporter luminescence; inhibition, % at 5 µM; hit rate 0.74% among 340,000; AID 588413;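 active means inhibition above about 55%, limit read from the data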;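 further: 0% = DMSO-treated cells and 100% = wells with medium but no cells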
SRC2 inh = inhibits human steroid receptor coactivator 2 | AID 651957 | inhibition, % at 9 µM | HEK293 GAL4-SRC2 luciferase reporter, luminescence | hit rate 0.17% among 370,000 | Q15596;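 active means inhibition above the mean inhibition of all tested compounds plus 3 SD, set per campaign, cut at about 52% in these data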;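 further: 0% = DMSO treated cells and 100% = cells given Gossypol at 36 µM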
VP16 Luc counter = inhibits VP16 reporter, flagging COUP-TFII antagonist hits | HEK293 Gal4-VP16 luciferase reporter, luminescence | inhibition, % at 8.5 µM | hit rate 25% among 2,500 | shares compounds with COUP-TFII inh; in the data active means inhibition above about 13%
NR2F2 inh conf = COUP-TFII (NR2F2) inhibition, confirmation assay | shares compounds with COUP-TFII inh | HEK293 NGFI-A luciferase reporter, luminescence | inhibition, % at 8.5 µM | hit rate 45% among 2,500;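 active means mean inhibition over three repeats above a set limit taken from the earlier primary screen, cut at about 38% in these data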;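 further: 100% = cells given the luciferase reporter alone without the COUP-TF2 vector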
* hit, by the source's call; · = not tested or not shown; ! = not active in a repeat.

SMILES	NR5A2 inv ag	NCOA1 inh	SRC3 inh	COUP-TFII inh	Gli-Sufu antag	SRC2 inh	VP16 Luc counter	NR2F2 inh conf
C=C1C(=O)O[C@@H]2C[C@@H](C)[C@@H]3C=CC(=O)[C@@]3(C)[C@@H](OC(C)=O)[C@H]12	·	·	·	86*	96*	83*	94*	105*
N#Cc1c(N)nc2c(c1-c1ccncc1)CCCCC2	-11	-7	7	-18	1	-16	·	·
C[C@@H]1CN([C@@H](C)CO)C(=O)CCCn2nncc2CO[C@H]1CN(C)C	-19	10	4	1	·	1	·	·
CCN(CC)CCCNc1ncnc2scc(-c3ccc(F)cc3)c12	1	16	9	-8	41	-21	·	·
CCN(CC(=O)NCc1ccc(Cl)cc1)C(=O)Cc1ccc(OC)cc1	-5	-12	10	5	-24	-2	·	·
COc1ccc(NC(=O)Cc2ccccc2)cn1	12	9	4	4	1	-45	·	·
CN(c1ccccc1)S(=O)(=O)c1cccc(NC(=O)CN2CCCc3ccccc32)c1	14	-6	7	39*	18	25	8	11
CCCc1c(C(=O)N/N=C(\C)c2ccccc2O)nnn1-c1nonc1N	13	-12	2	3	·	-6	·	·
CCOc1ccccc1OCCN1CCC(Cc2ccccc2)CC1	-8	3	-27	7	9	-13	·	·
COc1ccc(C(=O)Nc2ccc(N3CCOCC3)cc2)cc1S(=O)(=O)N1CCOCC1	-10	-7	0	-2	-2	-6	·	·
COC(=O)C1=C(C)N(Cc2ccc(Cl)cc2)C(=S)NC1c1ccccc1 (stereo not drawn)	·	·	·	7	·	-17	·	·
COC(=O)c1ccc(CSc2nnc(CS(=O)Cc3ccc(Br)cc3)n2-c2ccccc2)cc1 (stereo not drawn)	19	-4	11	39*	29	16	0	15
COc1ccc(/C=C2\SC(=O)N(CCCC(=O)Nc3ccc(C(=O)O)cc3)C2=O)cc1	74*	73*	73*	98*	·	91*	83*	96*
Cc1c(CCC(=O)NCCCC(=O)O)c(=O)oc2cc3oc4c(c3cc12)CCCC4	9	13	2	49*	13	63*	35*	34
CCOC(=O)C1CCN(C(=O)C(C)(C)NC(=O)Nc2ccc(Cl)cc2Cl)CC1	·	·	·	3	·	·	·	·
O=C(c1ccccc1)c1ccc(Cn2cc(-c3ccccc3)nn2)cc1	-12	-7	-21	38*	23	0	-79	10
CCOC(=O)C1CSCCS(=O)(=O)N1Cc1ccccc1F (stereo not drawn)	·	·	·	8	·	3	·	·
CCOC(=O)c1ccc(NC(=O)COc2ccc(S(=O)(=O)NC(C)CC)cc2)cc1 (stereo not drawn)	15	4	-4	47*	6	-1	0	26
CCOc1ccc(Nc2nc(NCC3CCCO3)c3ccccc3n2)cc1 (stereo not drawn)	0	-6	1	60*	71*	8	4	43*
COC(=O)c1cc2c(c3c4ccccc4n(S(=O)(=O)c4cccc(C)c4)c13)C(=O)N(Cc1ccccc1OC)C2	·	·	·	10	·	-21	·	·
COC(=O)c1sc(NC(=O)c2cc3c(s2)CCCC3)nc1C	-171	-128	-83	-25	-100	-40	·	·
Cc1c(C)n(Cc2ccccc2)c2ncnc(Cl)c12	25	18	29	45*	6	38	10	42*
Cc1cc(C)c(NC(=S)N(CCN(C)C)C(C)c2cccnc2)c(C)c1 (stereo not drawn)	-7	-46	12	8	12	-15	·	·
COc1ccc(Cc2c(C3CCCCC3)nc3ccc(C)cn23)c(C)c1	·	·	·	-9	·	5	·	·
CC1C/C(=C\c2cccnc2)C(=O)/C(=C/c2cccnc2)C1 (stereo not drawn)	56	-199	11	96*	-6	80*	91*	105*
SMILES	NR5A2 inv ag	NCOA1 inh	SRC3 inh	COUP-TFII inh	Gli-Sufu antag	SRC2 inh	VP16 Luc counter	NR2F2 inh conf
Cc1ccc(OCCCC(=O)Nc2ccc(Cl)c(S(=O)(=O)N3CCOCC3)c2)cc1	15	17	20	57*	1	27	-5	36
CCOC(=O)Cc1csc(NC(=O)/C=C/c2cccc(Br)c2)n1	2	14	26	58*	11	16	-7	14
CN1[C@H](Cc2ccccc2)COc2cc(N3CCCC3)ccc2S1(=O)=O	·	·	·	55*	·	0	4	9
COc1cc2ccccc2cc1C(=O)O	-5	1	9	1	-3	-38	·	·
CCOC(=O)C1CSCCS(=O)(=O)N1Cc1ccccc1C (stereo not drawn)	·	·	·	3	·	-7	·	·
COc1ccc2[nH]c(=O)c(CN(C(=O)c3cccnc3)c3cccc(C)c3)cc2c1	9	-6	21	12	9	6	·	·
CCCCCCCCCCCCCCCC[n+]1ccccc1	48	9	36	51*!	84*	9	1	26
COC(=O)[C@]12C[C@H](CC(=O)NCC34CC5CC(CC(C5)C3)C4)C(=O)N(CCC3=CCCCC3)C1=C[C@H](C(C)(C)C)O[C@@H]2C	·	·	·	-22	·	-10	·	·
CC(C)Cc1ccc(CN2CCCC(NC(=O)c3ccnn3C)C2)cc1 (stereo not drawn)	5	-1	12	46*	41	23	-7	18
Cc1ccc(-c2[nH]c3ccccc3c2SCCNC(=O)c2ccc(S(=O)(=O)N3CCOCC3)cc2)cc1	28	-24	13	47*	6	-6	-8	-8
O=C(CCCN1C(=O)/C(=C/c2ccccc2Cl)SC1=S)NNC(=O)c1ccccc1Cl	46	52	60	69*	31	83*	69*	71*
CC[C@H]1CN2CCc3cc(OC)c(OC)cc3C2C[C@@H]1C[C@H]1NCCc2cc(OC)c(OC)cc21 (stereo partly drawn)	104*	96*	95*	92*	65*	70*	10	84*
CCCCCc1ccc(OCCC[n+]2ccccc2)c(CCCCC)c1	59	34	66*	57*	83*	5	14*	34
O=S1(=O)C=C(Sc2ccc(Cl)cc2)c2ccccc2C1Cc1ccc(F)cc1 (stereo not drawn)	·	·	·	15	·	8	·	·
Cc1cc(=O)oc2cc(OCC(=O)OCC(=O)Nc3ccccc3Br)ccc12	11	-6	16	55*	-2	-18	-9	1
Cn1c(=O)cc(OCCCC(=O)Nc2cc(Br)ccn2)c2ccccc21	·	·	·	34	·	·	·	·
COCCN(C(=O)CCC(=O)Nc1nccs1)C(C(=O)NC(C)(C)C)c1ccc(C)cc1 (stereo not drawn)	-25	-13	0	60*	-9	76*	-1	-5
